In PubChem BioAssay (EPA / NIEHS):
Several values for one entry are separate records, joined by “and”; a condition that tells them apart may be missing. Equal entries are not always repeated. A structure can be active in one record and inactive in another. Activity calls are given as the source filed them. How the source made its calls: active means hit-call score of the fitted dose curve at least 0.9, where 1 is the maximum; inactive means score below 0.9.

Columns and labels:
[1] = BSK_CASM3C_SRB: Viability Assessment in the BioMAP Diversity Plus: CASM3C Assay (AID 2283050); conditions: primary human coronary artery smooth muscle cells;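 further: total protein by SRB staining as cytotoxicity measure in parallel cultures; cells exposed to compound for 24 h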
[2] = read-out: Thrombomodulin, THBD (gene 7056); experiment: BSK_CASM3C_Thrombomodulin: BioMAP Diversity Plus: CASM3C Assay for Thrombomodulin Biomarker Activity (AID 2283051); conditions: primary human coronary artery smooth muscle cells; actives raise or lower the signal;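 further: thrombomodulin protein level measured by ELISA 24 h after dosing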
[3] = read-out: Tissue Factor, F3 (gene 2152); experiment: BSK_CASM3C_TissueFactor: BioMAP Diversity Plus: CASM3C Assay for Tissue Factor Biomarker Activity (AID 2283052); conditions: primary human coronary artery smooth muscle cells; actives raise or lower the signal;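 further: cell surface tissue factor protein level read by ELISA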
[4] = read-out: Interferon-gamma inducible Protein 10 (IP10), CXCL10 (gene 3627); experiment: BSK_hDFCGF_IP10: BioMAP Diversity Plus: hDFCGF Assay for Interferon-gamma inducible Protein 10 (IP10) Biomarker Activity (AID 2283053); conditions: primary human foreskin fibroblasts; actives raise or lower the signal
Procedure, shortened: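 ELISA read-out of IP-10 (CXCL10) from primary human skin fibroblasts, 24 h after compound addition. Gain or loss of signal versus DMSO baseline, bidirectional curve fitting.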

[5] = read-out: Urokinase-type plasminogen activator receptor (uPAR), PLAUR (gene 5329); experiment: BSK_CASM3C_uPAR: BioMAP Diversity Plus: CASM3C Assay for Urokinase-type plasminogen activator receptor (uPAR) Biomarker Activity (AID 2283054); conditions: primary human coronary artery smooth muscle cells; actives raise or lower the signal;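 further: cell-surface uPAR protein level quantified by ELISA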
[6] = read-out: Vascular cell adhesion molecule 1 (VCAM1), VCAM1 (gene 7412); experiment: BSK_CASM3C_VCAM1: BioMAP Diversity Plus: CASM3C Assay for Vascular cell adhesion molecule 1 (VCAM1) Biomarker Activity (AID 2283055); conditions: primary human coronary artery smooth muscle cells; actives raise or lower the signal;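 further: VCAM-1 protein level quantified by ELISA on the cells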
[7] = read-out: Collagen III, COL3A1 (gene 1281); experiment: BSK_hDFCGF_CollagenIII: BioMAP Diversity Plus: hDFCGF Assay for Collagen III Biomarker Activity (AID 2283056); conditions: primary human foreskin fibroblasts; actives raise or lower the signal
Procedure, shortened: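 ELISA read-out of collagen III from human skin fibroblast cultures sampled 24 h post-dosing. Values were derived by bidirectional fitting relative to the DMSO vehicle control.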

[8] = read-out: Epidermal growth factor receptor (EGFR), EGFR (gene 1956); experiment: BSK_hDFCGF_EGFR: BioMAP Diversity Plus: hDFCGF Assay for Epidermal growth factor receptor (EGFR) Biomarker Activity (AID 2283057); conditions: primary human foreskin fibroblasts; actives raise or lower the signal
Procedure, shortened: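 ELISA readout of EGFR on human dermal fibroblasts (primary foreskin cells), 24 h post-dosing; bidirectional curve fit vs DMSO baseline, gain or loss of signal scored.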

[9] = read-out: Interleukin-8 (IL8), CXCL8 (gene 3576); experiment: BSK_hDFCGF_IL8: BioMAP Diversity Plus: hDFCGF Assay for Interleukin-8 (IL8) Biomarker Activity (AID 2283058); conditions: primary human foreskin fibroblasts; actives raise or lower the signal
Procedure, shortened: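 Cells used are human skin primary fibroblasts. Chemical is added, cultures run 24 h, then IL-8 is quantified by ELISA, and gain or loss versus DMSO control is fitted in both directions.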

[10] = BSK_hDFCGF_Proliferation: Cell Proliferation Assessment in the BioMAP Diversity Plus: hDFCGF Assay (AID 2283059); conditions: primary human foreskin fibroblasts;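 further: curves fitted for both rise and fall of signal versus DMSO baseline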
Procedure, shortened: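 Primary human foreskin fibroblasts, sub-confluent; […]; 10% TCA fix, 0.1% SRB stain, A560 total protein. Gain/loss fitted bidirectionally vs DMSO control.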

CCOc1nc(NC)nc(NC(=O)NS(=O)(=O)c2ccccc2C(=O)OC)n1
outcome [1]: inactive | outcome [2]: inactive | outcome [3]: inactive | AC50 [4]: 26.5 µM (active) | outcome [5]: inactive | outcome [6]: inactive | outcome [7]: inactive | outcome [8]: inactive | outcome [9]: inactive | outcome [10]: inactive

O=C(Nc1ccccc1)Nc1cnns1
outcome [1]: inactive | outcome [2]: inactive | outcome [3]: inactive | outcome [4]: inactive | outcome [5]: inactive | outcome [6]: inactive | outcome [7]: inactive | outcome [8]: inactive | outcome [9]: inactive | outcome [10]: inactive

COc1cc(OC)nc(NC(=O)NS(=O)(=O)c2cc(NC=O)ccc2C(=O)N(C)C)n1
outcome [1]: inactive | outcome [2]: inactive | outcome [3]: inactive | outcome [4]: inactive | outcome [5]: inactive | outcome [6]: inactive | outcome [7]: inactive | outcome [8]: inactive | outcome [9]: inactive | outcome [10]: inactive

CC(C)(C)C(O)/C(=C\c1ccc(Cl)cc1Cl)n1cncn1 (stereo unspecified)
outcome [1]: inactive | AC50 [2]: 15 µM (active) | outcome [3]: inactive | AC50 [4]: 36.5 µM (active) | outcome [5]: inactive | outcome [6]: inactive | outcome [7]: inactive | outcome [8]: inactive | AC50 [10]: 29.8 µM (active)

COC(=O)c1ccccc1CS(=O)(=O)NC(=O)Nc1nc(OC)cc(OC)n1
outcome [1]: inactive | outcome [2]: inactive | outcome [3]: inactive | outcome [4]: inactive | outcome [5]: inactive | outcome [6]: inactive | outcome [7]: inactive | outcome [8]: inactive | outcome [10]: inactive

Oc1cc(Cl)ccc1Oc1ccc(Cl)cc1Cl
AC50 [1]: 33.1 µM (active) [middle of 4 runs] | AC50 [2]: 4.67 µM (active) | outcome [2]: inactive | AC50 [3]: 28.3 µM (active) and 27.8 µM (active) and 22.2 µM (active) | outcome [3]: inactive | AC50 [4]: 15.4 µM (active) [middle of 4 runs] | AC50 [5]: 32 µM (active) [middle of 4 runs] | AC50 [6]: 35.4 µM (active) [middle of 4 runs] | AC50 [7]: 7.46 µM (active) [middle of 4 runs] | AC50 [8]: 5.45 µM (active) and 5.46 µM (active) | outcome [8]: inactive | AC50 [9]: 30 µM (active) [middle of 4 runs] | AC50 [10]: 4.61 µM (active) [middle of 4 runs]

O=C(O)C(F)(F)C(F)(F)C(F)(F)C(F)(F)C(F)(F)C(F)(F)C(F)(F)F
outcome [1]: inactive | outcome [2]: inactive | outcome [3]: inactive | outcome [4]: inactive | outcome [5]: inactive | outcome [6]: inactive | outcome [7]: inactive | AC50 [8]: 22.4 µM (active) | outcome [8]: inactive | AC50 [10]: 8.07 µM (active) | outcome [10]: inactive

CC1(C)C(C=C(Cl)Cl)C1C(=O)OC(C#N)c1ccc(F)c(Oc2ccccc2)c1 (stereo unspecified)
outcome [1]: inactive | AC50 [2]: 33.8 µM (active) | outcome [3]: inactive | outcome [4]: inactive | outcome [5]: inactive | outcome [6]: inactive | AC50 [7]: 0.189 µM (active) | AC50 [8]: 3.84 µM (active) | AC50 [10]: 13.2 µM (active)

COc1nn(CSP(=S)(OC)OC)c(=O)s1
outcome [1]: inactive | outcome [2]: inactive | outcome [3]: inactive | AC50 [4]: 20 µM (active) | outcome [5]: inactive | outcome [6]: inactive | outcome [7]: inactive | outcome [8]: inactive | outcome [10]: inactive

O=S1OCC2C(CO1)C1(Cl)C(Cl)=C(Cl)C2(Cl)C1(Cl)Cl (stereo unspecified)
AC50 [1]: 32.4 µM (active) | AC50 [2]: 14.3 µM (active) | outcome [3]: inactive | AC50 [4]: 29.5 µM (active) | AC50 [5]: 36.6 µM (active) | AC50 [6]: 25.8 µM (active) | AC50 [7]: 22.5 µM (active) | outcome [8]: inactive | AC50 [10]: 23.2 µM (active)

ClC1C(Cl)C(Cl)C(Cl)C(Cl)C1Cl (stereo unspecified)
AC50 [1]: 35.2 µM (active) | outcome [1]: inactive | outcome [2]: inactive | outcome [3]: inactive | AC50 [4]: 32.2 µM (active) | outcome [4]: inactive | AC50 [5]: 29 µM (active) | outcome [5]: inactive | AC50 [6]: 32.2 µM (active) and 32.4 µM (active) | outcome [6]: inactive | AC50 [7]: 20 µM (active) | outcome [7]: inactive | outcome [8]: inactive | AC50 [10]: 28.1 µM (active) and 24.6 µM (active) | outcome [10]: inactive

Clc1ccccc1-c1nnc(-c2ccccc2Cl)nn1
outcome [1]: inactive | outcome [2]: inactive | outcome [3]: inactive | AC50 [4]: 14.5 µM (active) | outcome [5]: inactive | outcome [6]: inactive | AC50 [7]: 3 µM (active) | outcome [8]: inactive | outcome [9]: inactive | outcome [10]: inactive

CC[C@H](C)[C@H]1O[C@]2(C=C[C@@H]1C)C[C@@H]1C[C@@H](C/C=C(\C)[C@@H](O[C@H]3C[C@H](OC)[C@@H](O[C@H]4C[C@H](OC)[C@@H](O)[C@H](C)O4)[C@H](C)O3)[C@@H](C)/C=C/C=C3\CO[C@@H]4[C@H](O)C(C)=C[C@@H](C(=O)O1)[C@]34O)O2 (tested in a mixture with another compound)
AC50 [1]: 15 µM (active) | outcome [2]: inactive | outcome [3]: inactive | AC50 [4]: 10.7 µM (active) | AC50 [5]: 12.2 µM (active) | AC50 [6]: 15 µM (active) | AC50 [7]: 6.63 µM (active) | AC50 [8]: 5.21 µM (active) | AC50 [9]: 9.73 µM (active) | AC50 [10]: 5.3 µM (active)

OCCOc1ccccc1
outcome [1]: inactive | outcome [2]: inactive | outcome [3]: inactive | outcome [4]: inactive | outcome [5]: inactive | outcome [6]: inactive | outcome [7]: inactive | outcome [8]: inactive | outcome [9]: inactive | outcome [10]: inactive

CCCN(CCOc1c(Cl)cc(Cl)cc1Cl)C(=O)n1ccnc1
outcome [1]: inactive | AC50 [2]: 3.97 µM (active) | outcome [3]: inactive | AC50 [4]: 30.7 µM (active) | outcome [5]: inactive | outcome [6]: inactive | AC50 [7]: 31.1 µM (active) | outcome [8]: inactive | outcome [9]: inactive | AC50 [10]: 21 µM (active)

CNC(=O)Oc1ccccc1OC(C)C
outcome [1]: inactive | outcome [2]: inactive | outcome [3]: inactive | outcome [4]: inactive | outcome [5]: inactive | outcome [6]: inactive | outcome [7]: inactive | outcome [8]: inactive | outcome [9]: inactive | outcome [10]: inactive

Oc1ccc(Cl)cc1Cc1ccccc1
AC50 [1]: 32.4 µM (active) [middle of 7 runs] | outcome [2]: inactive | AC50 [3]: 31.3 µM (active) [middle of 4 runs] | outcome [3]: inactive | AC50 [5]: 33.9 µM (active) [middle of 6 runs] | outcome [5]: inactive | AC50 [6]: 33.2 µM (active) [middle of 7 runs] | AC50 [8]: 12.4 µM (active) [middle of 4 runs] | outcome [8]: inactive | AC50 [10]: 7.84 µM (active) [middle of 7 runs]

O=S(=O)(O)C(F)(F)C(F)(F)C(F)(F)C(F)(F)C(F)(F)C(F)(F)C(F)(F)C(F)(F)F
outcome [1]: inactive | outcome [2]: inactive | outcome [3]: inactive | AC50 [4]: 21.7 µM (active) [middle of 7 runs] | outcome [4]: inactive | outcome [5]: inactive | AC50 [6]: 13 µM (active) and 30 µM (active) | outcome [6]: inactive | AC50 [7]: 35.1 µM (active) and 30.8 µM (active) | outcome [7]: inactive | AC50 [8]: 3.97 µM (active) | outcome [8]: inactive | outcome [10]: inactive

CC(C)(C)C(O)C(Oc1ccc(Cl)cc1)n1cncn1 (stereo unspecified)
outcome [1]: inactive | outcome [2]: inactive | outcome [3]: inactive | outcome [4]: inactive | outcome [5]: inactive | outcome [6]: inactive | outcome [7]: inactive | outcome [8]: inactive

O=[N+]([O-])c1c(Cl)c(Cl)c(Cl)c(Cl)c1Cl
outcome [1]: inactive | AC50 [2]: 24.8 µM (active) | outcome [3]: inactive | AC50 [4]: 38 µM (active) | outcome [5]: inactive | outcome [6]: inactive | AC50 [7]: 14.9 µM (active) | outcome [8]: inactive | outcome [9]: inactive | AC50 [10]: 19.7 µM (active)

Cc1cc(C)nc(NC(=O)NS(=O)(=O)c2ccccc2C(=O)OC2COC2)n1
outcome [1]: inactive | outcome [2]: inactive | outcome [3]: inactive | outcome [4]: inactive | outcome [5]: inactive | outcome [6]: inactive | outcome [7]: inactive | outcome [8]: inactive | outcome [9]: inactive | outcome [10]: inactive

O=C(O)CCCOc1ccc(Cl)cc1Cl
outcome [1]: inactive | outcome [2]: inactive | outcome [3]: inactive | outcome [4]: inactive | outcome [5]: inactive | outcome [6]: inactive | outcome [7]: inactive | outcome [8]: inactive | outcome [10]: inactive

CCOCN(C(=O)CCl)c1c(C)cccc1CC
outcome [1]: inactive | AC50 [2]: 16.8 µM (active) | outcome [3]: inactive | AC50 [4]: 20 µM (active) | outcome [5]: inactive | AC50 [6]: 20 µM (active) | AC50 [7]: 8.23 µM (active) | outcome [8]: inactive | AC50 [10]: 14.5 µM (active)

CCC(C)(C)C(=O)OC1=C(c2ccc(Cl)cc2Cl)C(=O)OC12CCCCC2
AC50 [1]: 28.7 µM (active) | AC50 [2]: 10.5 µM (active) | outcome [3]: inactive | AC50 [4]: 10.3 µM (active) | outcome [5]: inactive | outcome [6]: inactive | AC50 [7]: 5.74 µM (active) | AC50 [8]: 5.45 µM (active) | AC50 [10]: 4.67 µM (active)

CC(C)N(C(=O)COc1nnc(C(F)(F)F)s1)c1ccc(F)cc1
outcome [1]: inactive | outcome [2]: inactive | outcome [3]: inactive | AC50 [4]: 22.9 µM (active) | outcome [5]: inactive | outcome [6]: inactive | outcome [7]: inactive | outcome [8]: inactive | AC50 [10]: 15.9 µM (active)
